Compounds without any hit were thinned out: in the full panel of roughly 79,000, 15% have a hit. Unmarked numbers belong to inactive results. The source made the active and inactive calls. No stated cut-off is given here; in the data, active means growth inhibition above about 70%; inactive means the rest. Where a SMILES comes first, the peptide text is derived from it. [ ]: non-standard residue; d: D form. The star is where a group is joined. Ac5c = NC1(C(=O)O)CCCC1; Cbz = O=C(OCc1ccccc1)*; Nva = CCC[CH](N)C(=O)O; Boc = CC(C)(C)OC(=O)*; tBu = CC(C)(C)*
Assays:
[1] = NCI Yeast Anticancer Drug Screen. Data for the rad50 strain (AID 155);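 further: 0% = growth of vehicle-only cultures of the same strain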; conditions: S. cerevisiae rad50 strain growth inhibition; at 50.0 µM; stronger effect = higher value
Procedure, shortened: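 Yeast carrying a defined DNA repair defect were exposed to test compounds, and growth was compared with vehicle-treated controls to give percent inhibition.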

[2] = NCI Yeast Anticancer Drug Screen. Data for the mec2-1 strain (AID 157); conditions: S. cerevisiae mec2-1 strain, at 50.0 µM, stronger effect = higher value
Procedure, shortened: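 Yeast mec2-1 mutant treated with compound. Readout: growth inhibition vs vehicle controls.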

[3] = NCI Yeast Anticancer Drug Screen. Data for the sgs1 mgt1 strain (AID 161);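 further: 0% = growth of cultures given vehicle only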; conditions: S. cerevisiae sgs1 mgt1 strain, at 50.0 µM, stronger effect = higher value
Procedure, shortened: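 Mutant yeast exposed to compound; growth scored against vehicle-only wells.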

[4] = NCI Yeast Anticancer Drug Screen. Data for the cln2 rad14 strain (AID 165);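 further: 0% = growth equal to vehicle treated cultures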; conditions: S. cerevisiae cln2 rad14 strain, at 50.0 µM, stronger effect = higher value
Procedure, shortened: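 cln2 rad14 yeast strain; compound exposure; growth inhibition read vs vehicle controls.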

[5] = NCI Yeast Anticancer Drug Screen. Data for the bub3 strain (AID 167); conditions: S. cerevisiae bub3 mutant strain, at 50.0 µM, stronger effect = higher value
Procedure, shortened: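 Compounds were applied to a genetically altered yeast strain carrying a cell-cycle control defect. Growth inhibition was scored against vehicle-treated controls.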

[6] = NCI Yeast Anticancer Drug Screen. Data for the mlh1 rad18 strain (AID 175); conditions: S. cerevisiae mlh1 rad18 strain growth inhibition; at 50.0 µM; stronger effect = higher value
Procedure, shortened: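 Yeast w/ defined DNA-repair lesions; compound exposure; growth vs vehicle controls → % inhibition.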

Row | Structure (SMILES) | growth inhibition [1] | growth inhibition [2] | growth inhibition [3] | growth inhibition [4] | growth inhibition [5] | growth inhibition [6]
1 | Nc1ccccc1C(=O)Nc1ccccn1 | 4.05% | -1.1% | 0.5% | 5.35% | 0.45% | -6.25%
2 | CC1CCCC2(CC[N+](C)(CCC[N+](C)(C)C)CC2)C1 (stereo unspecified) | -9.5% | -7.95% | -16.2% | 15.1% | -41% | -1.7%
3 | COCC(=O)C(C(C)=O)C(c1ccc2c(c1)OCO2)C(C(C)=O)C(=O)COC (stereo unspecified) | -40.5% | -8.25% | -18.9% | -39.5% | -5.75% | -2.6%
4 | COc1c(C)cc2c(C(C)C)c(O)c(O)c(C=O)c2c1O | 86.1% (active) | 88.2% (active) | 80.5% (active) | 79% (active) | 80.8% (active) | 76.3% (active)
5 | CCCCB1OB(CCCC)OB(CCCC)O1 | -1.65% | -17.8% | -6.2% | 5.25% | 7.15% | 4.25%
6 | OC/C(Cc1cccc(O)c1)=C(/CO)Cc1cccc(O)c1 | 5.5% | 7.3% | 6.7% | 3.45% | 10.4% | 8.8%
7 | COc1cc(OC)c(C(C)=O)cc1OC | -9.2% | -13.9% | -3.15% | -2.8% | 6.3% | 6.7%
8 | CCN=C1Nc2ccccc2-n2c(nn3nc4ccccc4c23)N1CC | -13.1% | -26.4% | -42% | -24.3% | -41% | -51.7%
9 | COc1ccc(CC(NC(=O)OCc2ccccc2)C(=O)NC2C(CO)OC(n3cnc4c(N)ncnc43)C2O)cc1 (stereo unspecified) | 25.8% | -6% | 10.2% | 2.15% | -0.75% | -1.75%
10 | COC(=O)C1(NC(=O)C(Cc2ccccc2)NC(=O)C(NC(=O)C(CCCCNC(=O)OC(C)(C)C)NC(=O)C(Cc2c[nH]c3ccccc23)NC(=O)C(Cc2ccccc2)NC(=O)OCc2ccccc2)C(C)OC(C)(C)C)CCCC1 (stereo unspecified) (Cbz-FWK(Boc)T(tBu)F[Ac5c]-OMe; configuration not given here) | -11.9% | -1.85% | -26.6% | 6.9% | -11.4% | -12.7%
11 | CN(NC(=O)CCCl)C1=NCCCCN1 | -6.6% | -17.9% | -4.95% | 43.5% | -0.5% | 19.4%
12 | COc1ccc(NC(=O)Nc2ccc(Cl)cc2C)cc1 | -13.4% | -2.8% | -11.6% | -12.2% | -12.5% | -15.2%
13 | O=C(O)CC(NC(=O)OCc1ccccc1)C(=O)OCc1ccccc1 (stereo unspecified) | 0.55% | 17.9% | -12.3% | -16.6% | -21.1% | -20.1%
14 | CCOC(=O)C1/C(=C\O)C(=O)c2cc(OC)c(OC)cc2C1c1ccc(OC)c(OC)c1 (stereo unspecified) | -0.5% | 0.9% | 20.6% | 8.35% | -5.95% | 21.9%
15 | Cc1ccccc1C1=CCCCCC1 | -5.15% | -17.6% | -2.8% | 0.75% | -7.65% | -9.8%
16 | CC(=O)N(C)O | 21.2% | 17.4% | -4.05% | -5.85% | -19.9% | -0.4%
17 | FC1=C2C3CCC(C3)C2C1(F)F (stereo unspecified) | 12.1% | 4.1% | 20.1% | 16.9% | 2.7% | 17.1%
18 | O=C1Cc2ccccc2NC(c2ccccc2)C1S(=O)(=O)c1ccccc1 (stereo unspecified) | 7.05% | 4.35% | 9.3% | -2.15% | -0.05% | 19.6%

Row | Structure (SMILES) | growth inhibition [1] | growth inhibition [2] | growth inhibition [3] | growth inhibition [4] | growth inhibition [5] | growth inhibition [6]
19 | OCC1c2ccccc2C(CO)c2c1ccc1ccccc21 (stereo unspecified) | -0.3% | -2.3% | -7.1% | 11.1% | -9.15% | 4.45%
20 | COc1ccc(C2=NOC3COC4C=CC=CC4OCC23)cc1 (stereo unspecified) | -11.4% | -22.1% | -13.6% | -17.9% | -19.4% | -18.6%
21 | CC/C=N/Nc1cn[nH]c(=O)c1Cl | -1.3% | 0.1% | 9.85% | 4.85% | -7.75% | -14.9%
22 | COc1ccccc1NC(=O)OCc1ccco1 | 2.55% | -6.9% | 28.6% | -65.2% | 3.35% | 6.85%
23 | CCCCNCC1C(O)CCC2CN3CCc4c([nH]c5ccccc45)C3CC21 (stereo unspecified) | 15.9% | 5.85% | 11.3% | 9.9% | 6.05% | 16.9%
24 | Cc1cccc(C)c1NC(=O)CNc1ncccn1 | -14.3% | 1% | 3.7% | -4.7% | 19.1% | 4.65%
25 | CCCC(NC(=O)OCc1ccccc1)C(=O)NC(CO)C(=O)O (stereo unspecified) (Cbz-[Nva]-Ser-OH; configuration not given here) | 24.6% | 4.15% | 9.05% | 26.6% | 8.25% | 8.05%
26 | Cc1ccccc1N(C(=O)C(=O)O)c1ccccc1C | 1.35% | 7.75% | 8% | 7.95% | -0.5% | 0.15%
27 | COC(=O)c1cc2ccccc2cc1Nc1ccc2ccccc2c1 | 2.25% | 4.7% | 5.25% | -10.3% | -0.7% | 7.3%
28 | CCCC[P+](CCCC)(CCCC)C(C(=O)OC)C(C(=O)OC)=C1SC(C(=O)OC)=C(C(=O)OC)S1 (stereo unspecified) | -0.75% | 0.7% | 6.75% | 6.6% | 19.4% | -45.5%
29 | CCN(CC)CCOc1cccc(O)c1 | -5.95% | -16.1% | -12.1% | -50.5% | -8.3% | -2.9%
30 | CN(/N=C/c1ccccc1)c1nnnn1-c1ccccc1 | 3.2% | -5.7% | -5.85% | 33% | 0.6% | 9.9%
31 | CCOc1ccccc1NC(=S)NC(=O)CCc1ccccc1 | -12.9% | 14.2% | 41.9% | -35% | 31.6% | 21.8%
32 | CCOC(=O)CCC(NC(=O)c1ccc(NCc2nc3c([nH]2)c(=O)n(C)c(=O)n3C)cc1)C(=O)OCC (stereo unspecified) | 1.95% | 13.3% | 13.6% | 2.6% | -8.75% | 14.4%
33 | CC(=O)NC(CCCNC(=O)OCc1ccccc1)C(=O)NCc1ccccc1 (stereo unspecified) | -9.1% | -20.9% | -30% | -1.35% | -16.9% | -36%
34 | [O-][N+](=Nc1ccccc1)c1ccccc1 | 1.2% | 1.35% | 35.9% | -0.9% | 3.75% | 24%
35 | CO[C@@H]1[C@@H](OC2OC(C)C(OC3CC(C)(O)C(OC(=O)CC(C)C)C(C)O3)C(N(C)C)C2O)[C@@H](CC=O)C[C@@H](C)C(=O)/C=C/C2O[C@H]2C[C@@H](C)OC(=O)C[C@H]1OC(C)=O (stereo partly specified) | 4.1% | -22.6% | 4.75% | 8.95% | -14.3% | 17.3%
36 | Cn1c(=O)c2c(ncn2CCSS(=O)(=O)O)n(C)c1=O | -20.7% | -17.1% | 12.2% | -11.9% | -12% | -28.9%

Reference: PubChem BioAssay (NCI)
